Counter-ions that a name gives are not always drawn. A number with no mark means an inactive call.
Legend:
Details in all cases: 20 µM
[1] = system: Salmonella enterica typhimurium; test: growth AUC normalised to DMSO control (fraction of control); higher = less growth inhibition, active = hit call of the paper
How it was run: (§1)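 Pathogens passaged twice anaerobically were inoculated at a starting OD578 of 0.01 into pre-reduced mGAM plates with drug at 20 μM and 1% DMSO, sealed with breathable membranes. Haemophilus parainfluenzae medium was supplemented with hemin and NAD. OD578 was read hourly for 24 h, with three biological replicates. Growth-curve AUC was computed by the trapezoidal rule up to the exponential-to-stationary transition and normalised to DMSO controls on the same plate.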

[2] = system: Shigella flexneri; test: as above
How it was run: as §1

[3] = system: Vibrio cholerae; test: as above
How it was run: as §1

[4] = system: Yersinia pseudotuberculosis; test: as above
How it was run: as §1

[5] = system: P. vulgatus RND KO; test: growth AUC normalised to DMSO control (median) (fraction of control); higher = less growth inhibition, active = hit call of the paper
How it was run: (§2)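 Strains were passaged twice overnight without oxygen, then grown in mGAM in 96-well plates with each approved-drug library compound at 20 μM and 1% DMSO, starting at OD578 0.01. OD578 was read hourly for 24 h inside an anaerobic incubator. Curves were truncated at entry into stationary phase, and the trapezoidal-rule area under the curve was normalised to same-plate vehicle wells. The value is the median across three biological replicates.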

[6] = system: P. vulgatus WT; test: as above
How it was run: as §2

[7] = system: S. enterica typhimurium WT; test: as above
How it was run: as §2

[8] = system: S. enterica typhimurium tolC KO; test: as above
How it was run: as §2
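Wherever growth AUC normalised to DMSO control (median) is given: active when median AUC fell below 0.1.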

| SMILES | growth AUC normalised to DMSO control [1] | growth AUC normalised to DMSO control [2] | growth AUC normalised to DMSO control [3] | growth AUC normalised to DMSO control [4] | growth AUC normalised to DMSO control [5] | growth AUC normalised to DMSO control [6] | growth AUC normalised to DMSO control [7] | growth AUC normalised to DMSO control [8] |
| --- | --- | --- | --- | --- | --- | --- | --- | --- |
| Clc1cccc(Cl)c1NC1=NCCN1 [Clonidine hydrochloride] | 1.01 | 1.02 | 1.03 | 1.01 | 0.998 | 1.04 | 0.996 | 1.01 |
| C#Cc1cccc(Nc2ncnc3cc(OCCOC)c(OCCOC)cc23)c1 [Erlotinib] | 1 | 1.03 | 1.02 | 0.995 | 0.967 | 0.989 | 0.997 | 0.938 |
| Cc1ccc2c(c1)c1c3n2CCNC3CCC1 (stereo not given) [Pirlindole mesylate] | 0.988 | 0.999 | 0.993 | 0.964 | 1.02 | 1.03 | 0.998 | 0.992 |
| COc1ccc(C(=O)NCc2ccc(OCCN(C)C)cc2)cc1OC [Itopride] | 0.996 | 1.05 | 1.07 | 1.03 | 1.02 | 1.06 | 1.02 | 1 |
| Cc1c(OCC(F)(F)F)ccnc1C[S+]([O-])c1nc2ccccc2[nH]1 (stereo not given) [Lansoprazole] | 1 | 1 | 0.941 | 0.994 | 0.984 | 0.973 | 1 | 0.852 |
| COC(=O)C1=C(C)NC(C)=C(C(=O)OCCN(C)Cc2ccccc2)C1c1cccc([N+](=O)[O-])c1 (stereo not given) [Nicardipine hydrochloride] | 1 | 1.01 | 0.966 | 1 | 1.02 | 0.977 | 1.01 | 0.901 |
| CN1CCOC(c2ccccc2)c2ccccc2C1 (stereo not given) [Nefopam hydrochloride] | 0.987 | 0.993 | 0.983 | 1 | 0.992 | 0.982 | 1 | 0.988 |
| Cc1cccc(C)c1NC(=O)C1CCCCN1C (stereo not given) [Mepivacaine hydrochloride] | 1.01 | 1.06 | 1.07 | 1.02 | 1.06 | 1.05 | 0.99 | 0.996 |
| COc1cc(C)nc(-n2nc(C)cc2OC)n1 [Epirizole] | 0.997 | 1 | 0.981 | 0.992 | 0.979 | 0.999 | 1 | 1.01 |
| CC1=Nc2ccc(Cl)cc2S(=O)(=O)N1 [Diazoxide] | 1.01 | 1.03 | 1.02 | 0.999 | 1.04 | 1.01 | 1.01 | 0.989 |
| COc1ccc(OC)c(C(O)CNC(=O)CN)c1 (stereo not given) [Midodrine hydrochloride] | 0.992 | 0.99 | 1.02 | 1.02 | 1.02 | 1.02 | 1.02 | 1 |
| CC[C@@]1(O)C(=O)OCc2c1cc1n(c2=O)Cc2cc3c(CN(C)C)c(O)ccc3nc2-1 [Topotecan] | 1.05 | 1.04 | 1.03 | 1.02 | 1.01 | 1.02 | 1.02 | 0.983 |
| CC[N+](CC)(CC)CCOc1cccc(OCC[N+](CC)(CC)CC)c1OCC[N+](CC)(CC)CC [Gallamine triethiodide] | 1 | 1.02 | 1.01 | 1.02 | 1.02 | 1.02 | 1.01 | 1.01 |
| CC1(C)O[C@@H]2C[C@H]3[C@@H]4C[C@H](F)C5=CC(=O)CC[C@]5(C)[C@H]4[C@@H](O)C[C@]3(C)[C@]2(C(=O)CO)O1 [Flurandrenolide] | 1 | 1.01 | 1.03 | 0.996 | 1.06 | 1.07 | 0.996 | 0.986 |
| CCOC(=O)[C@H](CCc1ccccc1)N[C@@H](C)C(=O)N1Cc2ccccc2C[C@H]1C(=O)O [Quinapril hydrochloride] | 0.986 | 0.967 | 0.988 | 1.01 | 0.995 | 0.982 | 0.982 | 0.996 |
| CC1(C)S[C@@H]2[C@H](NC(=O)Cc3ccccc3)C(=O)N2[C@H]1C(=O)O [Benzylpenicillin sodium] | 0.0129 (active) | 0.9 | 0.136 (active) | 0.101 (active) | 0.0105 (active) | 0.00991 (active) | 0.0318 (active) | 0.0065 (active) |
| COC(c1ccccc1)(c1ccccc1)[C@H](Oc1nc(C)cc(C)n1)C(=O)O [Ambrisentan] | 0.98 | 1.02 | 1.01 | 1.01 | 0.997 | 0.983 | 0.991 | 0.99 |
| COc1ccc(CC2c3cc(OC)c(OC)cc3CC[N+]2(C)CCC(=O)OCCCCCOC(=O)CC[N+]2(C)CCc3cc(OC)c(OC)cc3C2Cc2ccc(OC)c(OC)c2)cc1OC (stereo not given) [Atracurium besylate] | 1 | 1.05 | 1.01 | 1 | 1.04 | 1.04 | 0.983 | 1.01 |
| CN(C)c1ccc(O)c2c1C[C@H]1C[C@H]3[C@H](N(C)C)C(=O)C(C(N)=O)=C(O)[C@@]3(O)C(=O)C1=C2O [Minocycline hydrochloride] | 0.00774 (active) | 0.0229 (active) | 0.0305 (active) | 0.0367 (active) | 0.0156 (active) | 0.0185 (active) | 0.0116 (active) | 0.00184 (active) |
| CCN(CC)CCOC(=O)C(Cc1cccc2ccccc12)CC1CCCO1 (stereo not given) [Nafronyl oxalate] | 0.985 | 0.977 | 0.943 | 0.992 | 0.993 | 0.989 | 0.994 | 0.959 |
| COc1ccccc1Oc1c(NS(=O)(=O)c2ccc(C(C)(C)C)cc2)nc(-c2ncccn2)nc1OCCO [Bosentan] | 1.02 | 1.03 | 1.01 | 1.01 | 1 | 1.01 | 1.01 | 0.985 |
| C=CCOc1ccccc1OCC(O)CNC(C)C (stereo not given) [Oxprenolol hydrochloride] | 0.993 | 1.02 | 1.03 | 1 | 0.998 | 1 | 0.997 | 0.994 |
| CC(C)(Sc1cc(C(C)(C)C)c(O)c(C(C)(C)C)c1)Sc1cc(C(C)(C)C)c(O)c(C(C)(C)C)c1 [Probucol] | 0.996 | 1.02 | 0.998 | 0.985 | 1 | 0.997 | 1.01 | 1 |
| Cc1cc(C(=O)NNCc2ccccc2)no1 [Isocarboxazid] | 0.994 | 1.02 | 1.03 | 0.996 | 1.05 | 1.05 | 0.998 | 0.993 |
| NCCCC(O)(P(=O)(O)O)P(=O)(O)O [Alendronate sodium] | 1.03 | 1.05 | 1.1 | 1.02 | 1.05 | 1.06 | 1 | 0.99 |
| COc1cccc2c1C(=O)c1c(O)c3c(c(O)c1C2=O)C[C@@](O)(C(C)=O)C[C@@H]3O[C@H]1C[C@H](N)[C@H](O)[C@H](C)O1 [Daunorubicin hydrochloride] | 0.998 | 0.959 | 1.04 | 0.978 | 0.865 | 0.95 | 0.999 | 0.00353 (active) |
| CC(=O)OCC(=O)[C@@]12OC(C)(C)O[C@@H]1C[C@H]1[C@@H]3C[C@H](F)C4=CC(=O)C=C[C@]4(C)[C@@]3(F)[C@@H](O)C[C@@]12C [Fluocinonide] | 0.994 | 0.97 | 0.973 | 1.12 | 0.967 | 0.951 | 1.01 | 0.995 |
| CC[N+](C)(C)c1cccc(O)c1 [Edrophonium chloride] | 1.01 | 1 | 1.02 | 0.964 | 1.02 | 1.02 | 1.01 | 0.992 |
| CCCNC(=O)NS(=O)(=O)c1ccc(Cl)cc1 [Chlorpropamide] | 1 | 1.02 | 1.01 | 0.996 | 1.02 | 1.06 | 1.01 | 1.04 |
| C[C@H]1C[C@H]2[C@@H]3CCC4=CC(=O)C=C[C@]4(C)[C@@]3(F)[C@@H](O)C[C@]2(C)[C@@]1(O)C(=O)CO [Betamethasone] | 0.985 | 0.957 | 0.979 | 0.988 | 0.986 | 0.98 | 1 | 0.991 |

From the supplement of paper PMC12350171
